Compound activity from PubChem BioAssay.
Hits are enriched below; roughly 1.5% of the tested compounds scored in any of these assays.
RAD54 inh: RAD54 (human) branch migration inhibition; inhibition, % at 10.4 µM; Q92698; 360,000 tested, 0.14% active; RAD54 Holliday junction branch migration, FAM/BHQ fluorescence;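 active = mean normalized replicate activity at least 40 and at least half of replicates scoring 40 or more; inconclusive = only one of the two criteria met; inactive = mean below 40 and under half of replicates reaching 40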;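 note: 0% = median of neutral control wells and 100% = median of positive control wells; inhibitors cause a drop in the FAM fluorescence signal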
CFTR F508del cor: CFTR F508del correction in bronchial cells; CFBE cells, YFP halide quenching; stimulated with forskolin plus potentiator P3; % fluorescence drop versus neutral controls; activity (quench increase), % at 7.58 µM; AID 720511; 350,000 tested, 0.36% active;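 active = mean added fluorescence quench of at least 8% versus neutral control, with both replicates also reaching 8%; inconclusive = only one of the mean or replicate conditions met; inactive = mean below 8% and not both replicates reaching 8%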;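 note: cells transiently co-express mutant CFTR-F508del with the halide-sensitive YFP; corrector assay measuring rescue of mutant channel to the surface after 24 h compound exposure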
PvdQ acylase: blocks Pseudomonas aeruginosa PvdQ acylase activity. 340,000 tested, 0.063% active. inhibition, % at 10 µM. purified PvdQ acylase, fluorescence plate reader. AID 488965; in the data active = inhibition above about 30%, passing the limit was not always enough; inconclusive = no clear call, values can overlap the other calls;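 note: 0% = vehicle neutral wells and 100% = reference inhibitor wells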
dFosB act: enhances mouse delta FosB homodimer DNA binding; activation, % at 25 µM; purified delta FosB, TAMRA-CDK5 oligo fluorescence polarization; percent of positive-control signal above neutral wells; 340,000 tested, 0.99% active; P13346;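 active = mean activation above about 17%, with every replicate also reaching it, limit read from the data, passing the limit was not always enough; inconclusive = only one of the two conditions met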
N-glyco inh: N-linked glycosylation inhibition; reporter increase, % at 12.5 µM; 360,000 tested, 0.23% active; D54 ERlucT glycosylation luciferase reporter, 24 h; percent of 100 nM tunicamycin response;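 active = mean luciferase reporter signal, scaled so untreated is 0 and the glycosylation-blocking control 100, at or above a set limit in every replicate; inconclusive = mean reaches the limit but not every replicate does; inactive = mean below the limit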;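 note: luciferase carries N-glycosylation sites so blocking glycosylation raises the light; 0% = median of neutral control wells and 100% = median of 100 nM tunicamycin wells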
RAD52 inh: inhibitors of human RAD52 DNA annealing | AID 651710 | P43351 | recombinant RAD52 DNA annealing, FRET fluorescence | 360,000 tested, 0.46% active | inhibition, % at 18.7 µM;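 active = every replicate showing at least 50% inhibition; inconclusive = mean inhibition at least 50% but not in every replicate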
Target sequence (P43351 whole entry, looked up): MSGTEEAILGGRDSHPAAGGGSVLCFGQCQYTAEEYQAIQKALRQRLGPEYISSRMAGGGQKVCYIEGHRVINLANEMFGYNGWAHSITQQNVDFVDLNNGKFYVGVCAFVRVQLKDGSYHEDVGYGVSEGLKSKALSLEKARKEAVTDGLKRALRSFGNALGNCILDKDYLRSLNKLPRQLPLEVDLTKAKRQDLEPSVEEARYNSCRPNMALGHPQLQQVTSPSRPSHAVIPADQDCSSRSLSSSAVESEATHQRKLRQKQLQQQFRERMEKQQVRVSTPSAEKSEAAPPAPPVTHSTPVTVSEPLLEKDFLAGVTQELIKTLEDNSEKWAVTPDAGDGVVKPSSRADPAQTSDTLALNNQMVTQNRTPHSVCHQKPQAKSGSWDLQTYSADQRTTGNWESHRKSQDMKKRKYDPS
Starred values were filed as active, the others as inactive; i = inactive; ? = inconclusive; / = not tested or not shown.

SMILES | RAD54 inh | CFTR F508del cor | PvdQ acylase | dFosB act | N-glyco inh | RAD52 inh
O=C(CCN1CCN(C(c2ccccc2)c2ccccc2)CC1)N/N=C/c1ccc(O)cc1O | / | 1 | -10 | 37* | 5 | /
CCCCN1/C(=C/c2ccc3ccccc3[n+]2CC)Sc2ccccc21 | / | / | -3 | 27* | 14 | /
O=C1CC(c2ccccc2)CC2=C1C=Nc1ccccc1N2 (stereo unspecified) | / | 9.2* | 5 | 3 | 9 | -9
Clc1ccc(OCCN2CCCCC2)cc1Cl | -4 | / | -11 | -2 | 2 | /
CCOC(=O)c1c(NC(C)=O)sc2c(OC)c(Br)ccc12 | 3 | -1 | -11 | 4 | 2 | -17
O=C(Nc1ccc(N2CCCC2)cc1)c1ccccc1F | 0 | / | 6 | 26* | -5 | /
COc1ccc(/C=N/NC(=O)c2cccc([N+](=O)[O-])c2)cc1OC | / | 0 | 3 | 3 | 1 | -12
CN(C)CCCN(C(=O)COc1ccc(Cl)cc1)c1nc2cc3c(cc2s1)OCCO3 | 20 | 1 | -4 | ? | -1 | 60*
CC(C)NC(=O)Nc1ccc2c(c1)C(=O)N([C@@H](C)CO)C[C@H](C)[C@@H](CN(C)C(=O)Nc1cccc3ccccc13)O2 | 4 | -2 | / | / | / | -3
Cc1cccc2nc3ccccc3cc12 | 1 | -1 | -13 | -13 | 4 | -1
COc1ccc(C#Cc2ccc3c(c2)[C@H]2[C@H](CCN2Cc2ccncc2)[C@@H](CO)N3)cc1 | / | 1 | / | / | / | 63*
C=CCc1cccc(/C=N/NC(=O)c2ccc3nc[nH]c3c2)c1O | 11 | 2 | -4 | 19* | -7 | -3
CN1CCN(c2ccc(CNC(=O)c3cccc4c(-c5ccc(F)c(F)c5)coc34)cc2)CC1 | 16 | / | / | / | -10 | /
COc1ccc(S(=O)(=O)N(C)C[C@H]2Oc3c(NC(=O)c4cc(C)nn4C)cccc3C(=O)N([C@H](C)CO)C[C@@H]2C)cc1 | -6 | -1 | / | / | / | 6
O=C(c1cccc(F)c1)N1CC(=O)N2[C@@H](CO)[C@@H](c3ccc(C#Cc4ccc(F)cc4)cc3)[C@@H]2C1 | / | 8.2* | / | / | / | -7
CC(C)NC(=O)N(C)C[C@@H]1Oc2ccc(NC(=O)Cn3cnnn3)cc2C(=O)N([C@@H](C)CO)C[C@@H]1C | / | 1 | / | / | / | /
CCN(CC(=O)Nc1c(F)cccc1F)C(=O)C1CC1 | -13 | 8.4* | -16 | -1 | 3 | -4
Cc1ccc2nc(N/N=C\c3ccc([N+](=O)[O-])o3)nc(-c3ccccc3)c2c1 | 0 | / | -11 | -1 | 6 | /
Cc1cc(C)nc(NS(=O)(=O)c2ccc(NC(=O)c3ccc(N4C(=O)CCC4=O)cc3)cc2)n1 | 5 | / | 44* | 5 | -4 | /
CSc1nc(N)nc2c1ncn2CC(=O)NCc1ccc2c(c1)OCO2 | -2 | 2 | 3 | 20* | 1 | 2
Cc1c(CCOC(=O)C23CC4CC(CC(C)(C4)C2)C3)sc[n+]1CC(=O)c1ccccc1 | 20 | -1 | -11 | -5 | -8 | 42
CC1(C)CC(C(=O)Nc2ccccc2)C(=O)O1 (stereo unspecified) | -1 | 0 | 11 | 0 | -2 | -5
N#C[C@H]1[C@H](c2ccc(C#CC3CCCC3)cc2)[C@@H](CO)N1C(=O)c1cccc(F)c1 | / | 1 | / | / | / | -21
CO[C@H]1CN(C)C(=O)c2cc(NC(=O)Nc3ccc(Cl)c(Cl)c3)ccc2OC[C@H](C)NC[C@H]1C | 29 | -4 | / | / | / | 54*
CCN(CC)S(=O)(=O)c1cccc(C(=O)OCC(=O)Nc2ccc3c(c2)c2ccccc2n3CC)c1 | / | / | 11 | -4 | 29* | -17
CC(Oc1ccc2c(c1)c1ccnc3c4ccccc4c(=O)n2c13)C(=O)NCCN1CCOCC1 (stereo unspecified) | 89* | 7 | 20 | -55 | 74* | /
CCc1ccc(/C=N/NC(=O)c2cc(-c3ccncc3)nc3ccccc23)s1 | / | / | -9 | -12 | 30* | /
O=C(C[C@H]1C[C@@H]2c3cc(NC(=O)CC4CC4)ccc3O[C@@H]2[C@H](CO)O1)NCc1ccc2c(c1)OCO2 | -19 | -1 | / | / | / | 3
C[C@@H]1CN([C@@H](C)CO)C(=O)Cc2cc(NC(=O)Nc3ccc4c(c3)OCO4)ccc2O[C@H]1CN(C)Cc1ccncc1 | 9 | -1 | / | / | / | 3
